# Source: PubChem
# hcDAF-12 act: H. contortus DAF-12 activation, primary screen. activation, % at 6.8 µM. HEK293 hcDAF-12 lit1-tk-luc reporter, luminescence; 0% DMSO, 100% Δ7-dafachronic acid. hit rate 1.4% among 370,000;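 active means activation above the mean of all tested compounds plus 3 SD, cut at about 5.5% in these data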;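 further: 100% = response to 3 µM Δ7-dafachronic acid high control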
# AHR act: activators of human aryl hydrocarbon receptor; P35869; AHR-responsive luciferase reporter cells, luminescence; activation, % at 5 µM; hit rate 2.5% among 320,000; in the data active means activation above about 47%;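 further: 0% = vehicle wells and 100% = reference agonist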
# DAX1 inh-1: DAX1 (NR0B1) inhibition, primary screen; HEK293T StAR-luciferase reporter, SF-1/DAX-1 repression relief; inhibition, % at 6.8 µM; hit rate 1.1% among 370,000; AID 652010;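 active means inhibition above the mean over all tested compounds plus 3 SD, cut at about 3.6% in these data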;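 further: 0% = DAX-1 cells with DMSO and 100% = cells lacking DAX-1 with DMSO; higher inhibition means more luminescence from relief of DAX-1 repression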
# hgDAF12 agonist: hgDAF-12 agonism, primary luciferase screen; HEK293 GAL4-hgDAF12 UAS-luciferase reporter, agonist luminescence; normalized to butyrate control; activation, % at 6.8 µM; hit rate 1.8% among 370,000;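 active means activation above a cutoff set at the mean of all screened compounds plus 3 SD, cut at about 10% in these data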;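 further: 0% = DMSO wells and 100% = sodium butyrate wells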
# ssDAF-12 act: activates DAF-12 receptor from parasite S. stercoralis | HEK293 ssDAF-12/GRIP1 lit1-tk-luc reporter, luminescence; % of 3 µM dafachronic acid response | activation, % at 6.8 µM | hit rate 1% among 370,000 | AID 652126;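 active means activation above the mean over all tested compounds plus 3 SD, cut at about 0.9% in these data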;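 further: 0% = DMSO-only wells and 100% = 3 µM delta7-dafachronic acid wells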
# DAX1 inh-2: inhibitors of human orphan nuclear receptor DAX1 (NR0B1). HEK293 Gal4-DAX1 luciferase reporter, luminescence. AID 504766. P51843. hit rate 0.99% among 340,000. inhibition, % at 6.75 µM;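 active means inhibition above the mean over all tested compounds plus 3 SD, cut at about 4.2% in these data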;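 further: 0% = DAX1-transfected cells with DMSO and 100% = empty-vector control cells with DMSO; inhibition shows as a rise in luminescence from relieved DAX1 repression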
# AHR act confirm: human AHR activation, confirmation. shares compounds with AHR act. human cells, AHR-responsive luciferase reporter, luminescence. AID 2845. hit rate 87% among 2,300. activation, % at 9 µM; in the data active means activation above about 49%;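 further: HepG2 hepatoma cells carrying a DRE-driven firefly luciferase reporter; 0% = vehicle wells and 100% = reference agonist wells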
# PXR act counter: counter-screen for AHR activators: human PXR activators; hit rate 88% among 2,300; activation, % at 11.6 µM; shares compounds with AHR act; AID 434939; cell-based PXR reporter, luciferase luminescence; in the data active means activation above about 11%;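 further: human hepatoma DPX-2 cells expressing full-length human PXR; 0% = DMSO and 100% = reference agonist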
# Starred values were filed as active, the others as inactive; . = no result given. Only some compounds are listed: those with a hit (about 5.7% of all), similar ones and a draw of the others.
SMILES,hcDAF-12 act,AHR act,DAX1 inh-1,hgDAF12 agonist,ssDAF-12 act,DAX1 inh-2,AHR act confirm,PXR act counter
Nc1nc(-c2ccccc2)cc(-c2ccccc2O)n1,3,82*,0,9,-1,-1,174*,22*
CCCc1c(C)c2c(C)[nH]nc2oc1=O,-1,4,0,-3,-1,0,.,.
CCC(=O)Nc1cc(-c2nc3ncccc3o2)ccc1Cl,0,110*,-1,2,0,1,97*,16*
O=C(Cn1cnc2ccccc2c1=O)Nc1ccc2c(c1)OCO2,2,93*,1,2,-1,1,70*,17*
N#C/C(=C\c1ccc(-c2ccc(F)cc2)o1)C(=O)Nc1nc(-c2cccs2)cs1,4,142*,0,-1,0,-1,58*,22*
COC(=O)C1=C(C)N(Cc2ccc(C(F)(F)F)cc2)C(=NCC2CC2)NC1c1ccccc1 (stereo unspecified),0,.,0,1,-1,.,.,.
CCCCn1nnnc1SCC(=O)Nc1ccc2c(c1)OCO2,1,90*,0,1,-1,0,82*,30*
O=C(CN1CCCCCC1)Nc1ccc(Br)cc1,0,84*,-1,1,-2,0,112*,60*
CCc1cccc2sc(N(CCCN3CCOCC3)C(=O)CS(=O)(=O)c3ccccc3)nc12,-2,3,0,5,-1,0,.,.
O=C(Nc1ccc(Cl)cc1F)c1cccc2ccccc12,0,100*,0,5,0,0,119*,12*
CN1CCc2c(sc3c2C(=O)NC(c2cccs2)N3)C1 (stereo unspecified),3,85*,0,7,-1,1,92*,37*
O=C(O)c1ccc(Nc2ncnc3scc(-c4ccccc4)c23)cc1,-2,-1,0,2,-1,2,.,.
Cc1noc(C)c1S(=O)(=O)N1CCCc2nc(-c3ccc(Br)cc3)ccc21,-1,.,-1,2,-1,.,.,.
COCCC1CCCCN1C(=O)c1cccc(OC2CCN(C3CCCC3)CC2)c1 (stereo unspecified),0,0,1,-1,-1,0,.,.
CCOC(=O)c1c(S(=O)(=O)N2CCN(c3ccc(F)cc3)CC2)c(C)n(C)c1C,-3,1,1,-3,-1,0,.,.
CCOc1ccccc1NC(=O)NCc1ccc2c(c1)OCO2,3,97*,-1,0,-1,1,74*,40*
NNc1nc2c(F)cc(F)cc2s1,5,41,1,8,0,0,.,.
COc1cccc(C(=O)Nc2cccc3ccccc23)c1OC,-1,117*,0,1,-1,-1,108*,44*
O=C(Nc1ccc2c(c1)OCO2)OC1CC2CC1[C@H]1CCCCN1[C@H]2Cc1ccccc1 (stereo partly specified),-2,.,-1,1,-1,.,.,.
CCCCNC(=O)c1c(O)c2cccc3c2n(c1=O)CCC3,0,20,1,-1,-1,1,.,.
C/C(=C\C(=O)c1ccc(Br)cc1)NCc1ccccc1,0,95*,1,2,-1,-1,29,27*
Cc1cc(C)nc(SCc2nc(N)nc(-c3ccccc3O)n2)n1,-2,84*,-1,-2,-1,-1,91*,38*
CC(=O)NC(=S)Nc1ccc(NC(=S)NC(=O)/C=C/c2ccco2)cc1,-1,1,0,0,-2,-1,.,.
COc1ccccc1C(=O)Nc1ccc2c(c1)CN(Cc1cnc(C)s1)CC2,-2,113*,-1,1,-1,-1,56*,13*
CCCCOCC1CN(CCCC)S(=O)(=O)c2c(cccc2N2CCCC2)O1 (stereo unspecified),0,.,-1,-1,-1,.,.,.
SMILES,hcDAF-12 act,AHR act,DAX1 inh-1,hgDAF12 agonist,ssDAF-12 act,DAX1 inh-2,AHR act confirm,PXR act counter
NCCSc1c(-c2ccc(F)cc2)[nH]c2ccccc12,0,12,-1,2,-1,0,.,.
CCOc1ccc2c(c1)sc(=NC(=O)C1CC1)n2C,2,92*,2,8,-1,1,71*,37*
O=C(Nc1ccc(N2CCCC2)cc1)c1cccc(Cl)c1Cl,0,30,0,7,-1,0,.,.
Cc1cc(C)cc(C(=O)NCc2ccc3c(c2)OCO3)c1,-1,106*,0,-3,-1,-1,75*,52*
COc1cc(NC(=O)c2cc(C3CC3)on2)c(OC)cc1Cl,6.4*,95*,-1,4,0,0,110*,14*
COc1ccc(C)cc1Nc1nc(-c2c[nH]c3ccccc23)cs1,5.8*,89*,-1,-3,0,1,64*,17*
COc1ccccc1NC(=O)c1ccc([N+](=O)[O-])cc1[N+](=O)[O-],1,104*,-1,-1,-1,-1,94*,29*
CC1CC(C)CN(c2ccc(NS(=O)(=O)c3ccccc3)cc2C(=O)O)C1 (stereo unspecified),0,1,-2,-1,-1,1,.,.
CCNC(=S)Nc1ccc(Cl)c([N+](=O)[O-])c1,-2,99*,-1,-1,-2,-1,50*,18*
COc1ccc(-n2c(Cc3cccn3C)nnc2SCC(=O)NCc2ccc(F)cc2)cc1,-1,2,0,1,-2,2,.,.
COC(=O)c1sc(NC(=O)COc2ccccc2C)nc1C,0,14,1,-1,-2,0,.,.
C/C=C/c1cccc(-c2nc(C(=O)N3CCCCC3)cc3c2[C@H](CCO)N(C(=O)NC(C)C)C3)c1,0,.,1,0,-1,.,.,.
Cc1c(NS(=O)(=O)c2cc(C(=O)NCc3ccco3)cc(Cl)c2Cl)c(=O)n(-c2ccccc2)n1C,0,97*,-1,0,0,-1,102*,201*
COc1ccc(C(=O)Nc2ccccc2-c2nnn(CC(=O)NCc3ccco3)n2)cc1,-1,103*,-1,1,-1,0,-1,26*
Cc1ccc(C(=O)c2c3ccc([N+](=O)[O-])cc3[n+]([O-])n2CCCC(N)=O)cc1,2,25,0,-3,0,0,.,.
CCn1c(SCC(=O)NCC2CCCO2)nc2c([nH]c3ccccc32)c1=O (stereo unspecified),5,80*,2,0,0,0,88*,80*
CCCCc1nc2cc(C(=O)N3CCCC(COC)C3)ccc2o1 (stereo unspecified),2,15,2,5,0,1,.,.
COc1ccc(/C=N/NC(=O)c2nc(Cl)c(Cl)c(N)c2Cl)cc1COc1ccccc1F,0,116*,-1,0,0,1,99*,105*
